Source: PubChem BioAssay AID624256 (NMMLSC, 2012)
The campaign covered roughly 360,000 compounds. About 3,700 (1%) were called active. Roughly 2% stayed inconclusive and do not appear here.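 The calls were made as follows: active = normalized GFP-positive differentiation at or above the plate's own cutoff, the solvent-only control mean plus 3 SD; inconclusive = no clear call, values can overlap the other calls; inactive = the rest.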 Many of the other results were omitted from the sample, so actives are more common in it than they were.

Assay: HoxA9-arrested leukemia cell differentiation promoters – flow cytometry, MLPCN library, primary screen (AID 624256);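 as to GFP+ MAC1+ double positive: cells exposed to compound for four days before flow analysis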;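 as to normalized GFP-positive differentiation: cells exposed to compound for four days before flow analysis; 0% = DMSO wells and 100% = fulvestrant positive control at 5 µM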
Settings: ER-HoxA9 myeloid progenitors, lysozyme-GFP differentiation, at 10 µM; GFP+ MAC1+ double positive: measured here: differentiation confirmed by MAC1 staining, stronger effect = higher value; normalized GFP-positive differentiation: stronger effect = higher value

| Compound | GFP+ MAC1+ double positive | outcome | normalized GFP-positive differentiation |
| --- | --- | --- | --- |
| COC(=O)[C@@]12C[C@@H](CC(=O)N3CCC(c4ccccc4)CC3)C(=O)N(Cc3ccccc3)C1=CCC(C)(C)C2 | 1.2% | inactive |  |
| Cc1ccc(CSCC(=O)N(C)CC(=O)Nc2cccc(F)c2)cc1 | 1.2% | inactive |  |
| CC(C)(O)C#Cc1ccc(CNC[C@H]2O[C@@H](n3cnc4c(=O)[nH]c(N)nc43)[C@H](O)[C@@H]2O)s1 | 0.8% | inactive |  |
| CCc1nc2ccc(C(=O)Nc3cccc(OC)c3)cn2c1N(CCC(C)C)CCN(C)C | 1.2% | inactive |  |
| COc1ccccc1N(CC(=O)Nc1ccccc1C(=O)N1CCCC1)S(C)(=O)=O | 0.3% | inactive |  |
| COC(=O)c1c(-c2ccc(C)cc2)csc1N | 2% | inactive |  |
| COC(=O)c1sc(N2CCN(Cc3ccccc3)CC2)nc1N | 0.5% | inactive |  |
| CN(C)c1nccc(NCc2ccccc2)c1C#N | 0.2% | inactive |  |
| CN1C(=O)c2cccc3c(N)ccc(c23)C1=O | 1.9% |  | 96.2% (active) |
| CC(C)C[C@H]1CNC(=S)N1C[C@H]1CCCN1C[C@H](Cc1ccc(O)cc1)N1C[C@H](Cc2ccc(O)cc2)N(CC2CCCCC2)C1=S | 1.3% | inactive |  |
| CCC(C(=O)Nc1c(C)cccc1C)n1c(-c2cc(C)cs2)nc2ccccc21 (stereo unspecified) | 3.7% | inactive |  |
| Cc1nc2c(OCc3ccc(Cl)cc3)cccn2c1N(C)Cc1cccs1 | 0.4% | inactive |  |
| CCN(C(=O)COC(=O)c1ccccc1O)c1cccc2ccccc12 | 0.7% |  | 11.2% (active) |
| Clc1ccc(-n2nnnc2-c2cnc(-c3ccccn3)nc2-c2cccs2)cc1 | 0.7% | inactive |  |
| N#CCCN(C(=O)COC(=O)c1ccc2c(c1)OCCO2)c1ccccc1 | 0.7% | inactive |  |
| CCC(=O)c1ccc(OCC(=O)OCC(=O)NC2CCCCCC2)cc1 | 1.4% | inactive |  |
| CSc1ncccc1C(=O)NC1CCCCCC1 | 4.7% |  | 171% (active) |
| Cc1ccc(C(=O)NNC(=O)c2ccncc2)cc1S(=O)(=O)N1CCCCC1 | 0.5% | inactive |  |
| OC(c1nc2ccc(F)cc2[nH]1)C(O)c1nc2ccc(F)cc2[nH]1 (stereo unspecified) | 0.4% | inactive |  |
| CCc1nc2ccc(C(=O)NC3CCN(Cc4ccccc4)CC3)cn2c1N(C)CCN1CCOCC1 | 1.3% | inactive |  |
| CCN(CC)C(=O)CSC(Nc1cccc(F)c1)=C(C#N)C#N | 2.2% |  | 143% (active) |

| Compound | GFP+ MAC1+ double positive | outcome | normalized GFP-positive differentiation |
| --- | --- | --- | --- |
| Nc1c(C(=O)c2cccs2)sc2nsc(SCCN3CCCCC3)c12 | 6% |  | 344% (active) |
| CN1OC[C@@H]2CN(C(=O)c3cccnc3)[C@H](c3ccc(N4CCCCC4)cc3)C[C@@H]21 | 1.2% | inactive |  |
| CC1(C)OC(=O)C2=C(C[C@@H](C3CC3)O[C@H]2CCc2cccc(Cl)c2)O1 | 0.7% | inactive |  |
| CCOC(=O)CSc1nnc(CNC(=O)c2cccs2)n1-c1ccccc1 | 1.4% | inactive |  |
| O=C(CSc1cccc[n+]1[O-])c1ccc(Cl)cc1 | 0.4% | inactive |  |
| Cc1ccc2c(c1)c1ncn(Cc3ccc(F)cc3)c(=O)c1n2C | 2.8% |  | 18% (active) |
| CCC(C(=O)NC(C)(C)C)n1c(-c2ccccc2)nc2ccccc21 (stereo unspecified) | 2% | inactive |  |
| COc1cccc(CNc2nc(NCc3cccs3)nc3ccsc23)c1 | 1.5% | inactive |  |
| CC#CC[N+](C)(C)CCCCCC | 1.6% |  | 19.3% (active) |
| CC(=O)Nc1cc(-c2cccc(CO)c2)cn2c(-c3cccc(C(F)(F)F)c3)cnc12 | 0.8% | inactive |  |
| CC1(C(=O)NS(=O)(=O)c2ccccc2Cl)CCN1C(=O)c1cccc(F)c1 (stereo unspecified) | 0.8% | inactive |  |
| Cc1ccc(Cn2cc(CN3CC(N4CCN(C)CC4)CS3(=O)=O)nn2)cc1 (stereo unspecified) | 1% | inactive |  |
| NNC(=O)c1ccc(COCC(F)(F)C(F)F)cc1 | 0.4% | inactive |  |
| Cc1ccc(C(=O)Cn2cccn2)cc1 | 0.3% | inactive |  |
| Cc1ccccc1-c1csc(C(O)c2cccc(Cl)c2)n1 (stereo unspecified) | 0.8% | inactive |  |
| CC1(C(=O)NS(=O)(=O)Cc2cccc(Cl)c2)CCN1C(=O)Cc1ccc(Cl)cc1Cl (stereo unspecified) | 0.5% | inactive |  |
| COc1cccc(-c2nn(-c3ccccc3)cc2/C=C(\C#N)C(=O)NCCCn2ccnc2)c1 | 0.5% |  | 58.2% (active) |
| CCCCCc1c(Cc2ccccc2)ncn1CCc1ccccc1OC | 3.9% | inactive |  |
| CCCCc1c(-c2ccc(Br)cc2)ncn1CCc1ccccc1OC | 2.9% | inactive |  |
| O=C(/C=C/[C@H]1O[C@@H](n2ccc(=O)[nH]c2=O)[C@H](O)[C@@H]1O)NCc1ccccn1 | 1.5% | inactive |  |
| COc1cc(-c2n[nH]c(=S)n2Cc2ccccc2)cc(OC)c1OC | 22.5% |  | 297% (active) |

| Compound | GFP+ MAC1+ double positive | outcome | normalized GFP-positive differentiation |
| --- | --- | --- | --- |
| O=C(/C=C/c1ccccc1[N+](=O)[O-])OCC(=O)N1CCCC1 | 0.4% | inactive |  |
| OC(c1ccccc1)c1nc(-c2cnc3ccccc3c2)cs1 (stereo unspecified) | 0.6% | inactive |  |
| CCOc1cc(-c2nc3cc(C)ccn3c2NCC2CCCO2)ccc1O (stereo unspecified) | 0.6% | inactive |  |
| CC(OC(=O)CCCc1c[nH]c2ccccc12)C(=O)Nc1ccc(S(N)(=O)=O)cc1 (stereo unspecified) | 0.5% | inactive |  |
| CC1=C(C(=O)N(C(C)C)C(C)C)CC(CC(=O)NCC2CCCCC2)C(=O)N1Cc1ccccc1 (stereo unspecified) | 0.3% | inactive |  |
| O=C(Cc1nc2ccccc2[nH]c1=O)c1ccc(Cl)cc1 | 72.3% |  | 347% (active) |
| O=C1Nc2cc(C(=O)N3CCN(c4ccc(F)cc4)CC3)ccc2NC1CSCc1cccc(F)c1 (stereo unspecified) | 10.1% |  | 56.9% (active) |
| CSCCC(c1nnnn1Cc1ccccc1)N1CCN(C/C=C/c2ccccc2)CC1 (stereo unspecified) | 1.1% | inactive |  |
| O=C(NCc1ccccc1)C(c1ccc(F)cc1)N1CCN(C(=O)C2CCCO2)CC1 (stereo unspecified) | 0.2% | inactive |  |
| O=C(Nc1cccc(C(F)(F)F)c1)c1ccc(N2CCNCC2)c([N+](=O)[O-])c1 | 0.4% | inactive |  |
| CCS(=O)(=O)c1cc([N+](=O)[O-])c(Sc2ccccc2N)s1 | 1.1% |  | 150% (active) |
| COC(=O)C1=CN(c2c(C)cc(C)cc2C)C(N)=C(C#N)C1c1cccc(F)c1 (stereo unspecified) | 1.5% | inactive |  |
| Cc1ccc(S(=O)(=O)N2[C@@H](Cc3ccccc3)CO[C@H]2CC(=O)OCc2ccccc2)cc1 | 5.9% | inactive |  |
| CCN(CC)C(=O)C1CCCN(Cc2cccc(Cl)c2)C1 (stereo unspecified) | 1% | inactive |  |
| COc1ccc(C(O)C(O)(C(=O)OC(C)C)c2ccc(C)cc2)cc1 (stereo unspecified) | 2.5% | inactive |  |
| COC(=O)CCCCC1=CCC2C(=O)C=C(O)C2C1 (stereo unspecified) | 1.6% | inactive |  |
| COc1ccc(CC(N)c2csc(NC(=O)NC(c3ccccc3)c3ccccc3)n2)cc1 (stereo unspecified) | 1.7% | inactive |  |
| Cc1nn(C)cc1N1C(=O)c2cccc3c(N)ccc(c23)C1=O | 4.9% |  | 289% (active) |
| COc1ccccc1C(=O)Nn1c(-c2cccs2)nc2ccccc2c1=O | 0.5% | inactive |  |
| CCOC(=O)CC(=O)CSc1nc(-c2ccccc2)cc(-c2ccc(Cl)cc2)c1C#N | 26.9% |  | 14.9% (active) |
| COc1ccc2nc(N3CCN(C(=O)c4ccc([N+](=O)[O-])o4)CC3)sc2c1 | 7.3% |  | 33.6% (active) |

| Compound | GFP+ MAC1+ double positive | outcome | normalized GFP-positive differentiation |
| --- | --- | --- | --- |
| OCCC#Cc1ccc(N2C(c3ccsc3)=Cc3ccc(F)cc3C2c2c[nH]c3ccccc23)cc1 (stereo unspecified) | 2% |  | 16.8% (active) |
| Cc1ccc(-c2cnc(C(O)c3cccc(C)c3C)[nH]2)cc1 (stereo unspecified) | 0.9% | inactive |  |
| Nc1ccc(S(=O)(=O)NC(=O)c2ccccc2)cc1 | 0.9% | inactive |  |
| COc1ccc(CNC(=O)[C@H](Cc2c[nH]c3ccccc23)NC(C)=O)cc1OC | 0.3% | inactive |  |
| O=C(CCCN1C(=O)CCC1=O)Nc1ccc(Cl)c(C(F)(F)F)c1 | 8.3% |  | 22.8% (active) |
| Nc1cc(=O)n(Cc2ccccc2)c(=O)n1Cc1ccccc1 | 1.4% | inactive |  |
| N#CCC(=O)NC(=O)NCC1CC1 | 1.2% | inactive |  |
| O=C1NC[C@H](CCCCN2C[C@H](Cc3ccc(O)cc3)N(CC3CCCCC3)C(=O)C2=O)N(CCc2ccccc2)C1=O | 0.6% | inactive |  |
| COc1ccc(N2c3ccccc3CN(Cc3ccccc3)[C@@H](C)[C@H]2Cc2ccc(-c3ccccc3)cc2)cc1 | 3% | inactive |  |
| O=C(Nc1ccc(F)cc1)C(CCc1ccccc1)N1CCN(CC(=O)N2CCCC2)CC1 (stereo unspecified) | 1.3% | inactive |  |
| COc1ccc(CCCNC(=O)C2Cc3c(-c4cccc(C(N)=O)c4)ccnc3O2)cc1 (stereo unspecified) | 0.5% | inactive |  |
| CC1(C(=O)NS(=O)(=O)c2ccccc2)CCN1C(=O)C1CCCCC1 (stereo unspecified) | 1.3% | inactive |  |
| NC(Cc1ccc(F)cc1)c1csc(Nc2nncc3ccccc23)n1 (stereo unspecified) | 0.8% | inactive |  |
| CCOC(=O)c1ccn(S(=O)(=O)c2ccc(C)cc2)c1-c1ccccc1 | 1.4% | inactive |  |
| Cc1cc2nc(-c3ccco3)c(Cc3cccc(F)c3)n2c(C)c1Br | 0.9% | inactive |  |
| O=C(NCc1ccccc1Cl)C1CCCN1S(=O)(=O)c1ccc(F)cc1 (stereo unspecified) | 0.6% | inactive |  |
| C=CCC[C@@H](CCCCC)OC(=O)/C=C/[C@@H](O)[C@H](O)C[C@H](O)CC=C | 0.4% | inactive |  |
| FC(F)(F)c1cccc(-c2nc3ccccc3n2C(c2ccccc2)c2nc3ccccc3[nH]2)c1 (stereo unspecified) | 3.2% | inactive |  |
| Cc1ccc2c(Cl)c(C(=O)NCCCn3ccnc3)sc2c1 | 0.5% | inactive |  |
| CN(C(=O)CN1CCN(c2cc(-c3ccc(OCc4ccccc4)cc3)ncn2)CC1)c1ccccc1 | 1.4% | inactive |  |
